Screening results deposited in PubChem by National Center for Advancing Translational Sciences (NCATS).
Many of the other results were omitted from the sample, so hits are more common in it than they were.
N370S GC mod – inhibitors or activators of N370S glucocerebrosidase for Gaucher disease | N370S GC spleen homogenate, 4MU-glucoside fluorescence | Potency, µM (doses to about 59.4 µM), actives largely listed as inhibitors | actives 0.092% (n = 330,000)
a7 integrin act – activators of alpha7 integrin expression for muscular dystrophy | alpha7betagal myoblasts, beta-gal FDG fluorescence, 48 h | AID 624291 | actives 0.064% (n = 350,000) | Potency, µM (highest dose often 38.3 µM), usual class: activators; note: nearly all actives have a fitted effect of over 60% in size
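Alpha7betagal+/- myoblasts (passage 13) were plated 16-24 hr, then exposed to compounds (1:260 dilution of DMSO stock) for 48 hours at 37C. After MPER lysis, β-galactosidase reporter activity was read as FDG fluorescence (ex 480/em 540) after 30 minutes.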
ClpP mod – qHTS Assay for Activators of ClpP; AID 651965, 2013; ATP-dependent Clp protease proteolytic subunit (Bacillus subtilis (strain 168)), P80244; actives 1.9% (n = 340,000); Potency, µM (series often up to 57.5 µM); purified B. subtilis ClpP, FRET peptide cleavage, 20 min; active = well fitted falling curve with a large enough effect; inconclusive = small, poorly fitted or top-dose-only effect; inactive = no such curve, though single readings can be large or run the other way; note: the source files actives as falling curves though it sought activators and does not explain the sign; nearly all actives have a fitted effect of over 65% in size
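Purified B. subtilis ClpP, 10 microg/mL final in Tris/HCl pH8 with KCl, BSA, glycerol and Tween-20, cleaved an Abz/nitrotyrosine-quenched decapeptide. Fluorescence (ex 320, em 430) was read at 0 and 20 min at room temperature. Delta was normalized to 5.8 microM ADEP and DMSO/no-enzyme controls.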
Apoferritin bind – binds horse apoferritin like a general anesthetic; P02791; apoferritin/1-aminoanthracene competitive binding, fluorescence; Potency, µM (highest dose often 77.5 µM), most hits filed as inhibitors; actives 0.074% (n = 350,000); AID 485281; note: nearly all actives have a fitted effect of over 20% in size
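Apoferritin-based anesthetic binding model; compound displacement of fluorescent 1-AMA measured as endpoint fluorescence after 10 minutes at room temperature, scaled to free-ligand and complex controls.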
CBFb RUNX1 block – inhibitors of human CBF-beta and RUNX1 interaction; 230,000 tested, under 10 active; Q01196+Q13951; AlphaScreen CBFb-His/RUNX1-biotin binding, biochemical; Potency, µM (series often up to 59.8 µM), actives largely listed as inhibitors
Target sequence (Q01196 whole entry, looked up): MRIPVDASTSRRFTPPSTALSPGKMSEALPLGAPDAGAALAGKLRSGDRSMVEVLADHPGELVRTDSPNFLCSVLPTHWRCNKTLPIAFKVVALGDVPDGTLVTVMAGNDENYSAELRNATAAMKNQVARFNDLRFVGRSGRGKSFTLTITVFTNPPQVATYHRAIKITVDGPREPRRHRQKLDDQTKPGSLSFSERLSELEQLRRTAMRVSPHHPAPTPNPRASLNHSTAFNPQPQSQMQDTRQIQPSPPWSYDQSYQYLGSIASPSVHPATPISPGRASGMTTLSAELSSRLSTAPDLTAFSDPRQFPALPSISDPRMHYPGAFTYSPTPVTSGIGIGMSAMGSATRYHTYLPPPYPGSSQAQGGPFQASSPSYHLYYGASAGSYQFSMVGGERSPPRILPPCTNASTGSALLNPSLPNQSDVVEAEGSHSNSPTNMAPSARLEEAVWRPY
Target sequence (Q13951 whole entry, looked up): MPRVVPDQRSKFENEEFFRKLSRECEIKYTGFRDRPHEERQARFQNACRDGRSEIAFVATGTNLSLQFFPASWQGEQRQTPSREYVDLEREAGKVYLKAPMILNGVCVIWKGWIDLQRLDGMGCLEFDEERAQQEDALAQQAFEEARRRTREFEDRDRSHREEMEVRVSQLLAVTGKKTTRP
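Proteins preincubated together for 20 min at RT before compound addition; 15 min later, nickel and streptavidin beads were added and left 90 min prior to AlphaScreen measurement.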
GRP78 ERSR act – inducers of ER stress response in human glioma cells. U87-MG GRP78 promoter luciferase reporter, 16 h. Potency, µM, actives largely listed as activators. actives 0.02% (n = 420,000); note: series mostly up to about 76 µM; nearly all actives have a fitted effect of over 35% in size
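Stably transfected U87-MG human glioma cells carrying a GRP78-based luminescent sensor were seeded at 1000 cells/well, pin-dosed with compounds and incubated 16 h. Luciferase reagent was then added, and end-point luminescence was read after 10 min at room temperature.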
A number is an active result; 0 = inactive; ? = inconclusive; - = no result shown; [ ] = remark or other dose. Unless noted, calls come from the whole dose curve; as a rule, active = well fitted curve in the direction sought with a large enough effect; inconclusive = small, poorly fitted or top-dose-only effect, or another doubt; inactive = no such curve, though single readings can be large; an effect the other way counts as inactive or inconclusive.

SMILES | N370S GC mod | a7 integrin act | ClpP mod | Apoferritin bind | CBFb RUNX1 block | GRP78 ERSR act
Cc1ccnc2ccc([N+](=O)[O-])cc12 | - | - | 0 | - | - | 0
Cc1ccc(OCc2ccc(-c3nc(C#N)c(NCc4ccccc4Cl)o3)o2)cc1 | - | - | 25µM | 0 | - | 0
Nc1ccccc1S(=O)(=O)Nc1cccc2cccnc12 | 0 | - | - | ? | 0 | 0
CCc1cc(C(=O)NCC2Cc3cccc(-c4ccc(C(=O)OC)cn4)c3O2)no1 (stereo not drawn) | - | - | - | - | - | 0
Cc1ccc(-n2nc3ccc(NC(=O)c4ccc5c(c4)OCO5)cc3n2)cc1 | 0 | 0 | 14µM | 0 | 0 | 0
COc1ccccc1C1CN(Cc2cccc3nccnc23)Cc2ccccc2O1 (stereo not drawn) | - | - | - | - | - | 0
Cc1ccc(-n2c(=O)c3c4c(sc3n(Cc3cc(=O)n5cc(Cl)ccc5n3)c2=O)CCC4)cc1C | - | - | 0 | 0 | - | 0
COc1ccc(NC(=O)CSC2=C(C#N)C(c3ccco3)C(C(=O)Nc3nc4ccccc4s3)=C(C)N2)cc1 (stereo not drawn) | - | 0 | 22µM | - | - | 0
O=C(OCc1ccc(C(=O)c2ccccc2)cc1)c1cccc(-c2nnc(-c3ccccc3)o2)c1 | 0 | 0 | 0 | 0 | 0 | 0
COC(=O)c1cc(CNC(=O)c2ccccn2)cc(NC(=O)c2ccccc2OC)c1 | - | - | - | - | - | 0
C(=Nc1cnc2ccccc2c1)c1ccnc2ccccc12 | - | - | 0 | - | - | 0
CC1Cc2ccccc2N1C(=O)c1ccc(F)c(S(=O)(=O)N2CCOCC2)c1 (stereo not drawn) | - | 0 | 28µM | - | - | 0
C[N+]1(CC(=O)c2cccc([N+](=O)[O-])c2)CCOCC1 | - | - | 0 | - | - | 0
CC1CCN(C(=O)c2ccccc2SCC(=O)NCC2CCCCC2)CC1 | 0 | 0 | 22µM | - | - | 0
CCCNCC(=O)Nc1cccc(S(=O)(=O)NC2=NCCCCC2)c1 | - | 0 | 0 | - | - | 0
CCc1ccccc1NC(=O)c1sc2nc(C)cc(C)c2c1N | 0 | 0 | 32µM | 0 | - | 0
N#Cc1c(N)oc(-c2ccc3c(c2)OCO3)c1-c1ccc2c(c1)OCO2 | 0 | 0 | 14µM | 0 | 0 | 0
COc1ccc2cc(C(c3nnnn3CC3CCCO3)N3CCOCC3)c(=O)[nH]c2c1 (stereo not drawn) | 0 | 0 | 25.1µM | 0 | 0 | 0
NCCCC[C@H](NC(=O)[C@@H]1CCCN1C(=O)[C@@H]1CSSC[C@H](NC(=O)CNC(=O)CNC(=O)CN)C(=O)N[C@@H](Cc2ccc(O)cc2)C(=O)N[C@@H](Cc2ccccc2)C(=O)N[C@@H](CCC(N)=O)C(=O)N[C@@H](CC(N)=O)C(=O)N1)C(=O)NCC(N)=O | - | - | - | - | - | 0
CCN(CC)CCN(C)C(=O)c1ccc(-c2ccccc2)nc1N(C)C | - | - | - | - | - | 0
Cc1cc(C)cc(CC2CC(=O)N(c3nc(C)cc(C)n3)C2=O)c1 (stereo not drawn) | 0 | 0 | 0 | 5.6µM | 0 | 0
COC(=O)[C@@H]1CCCN1Cc1ccc2c(c1)CN(Cc1coc3ccccc3c1=O)CCO2 | - | - | - | - | - | 0
Cn1ccc(C(=O)NCC2CCC3(CCN(Cc4ccc(F)cc4F)CC3)O2)n1 (stereo not drawn) | - | - | - | - | - | 0
Cc1nc(-c2ccc(S(=O)(=O)N3CCN(C4c5ccccc5-c5ccccc54)CC3)s2)cs1 | 0 | 0 | 28µM | 0 | 0 | 0
FC(F)(F)c1cc(-c2cccs2)nc(-n2cc(Br)cn2)n1 | ? | 0 | 31.6µM | ? | 0 | 0
SMILES | N370S GC mod | a7 integrin act | ClpP mod | Apoferritin bind | CBFb RUNX1 block | GRP78 ERSR act
Cc1ccc2c(c1)-c1c(cnc3cc(-c4ccc(Cl)cc4)nn13)CO2 | - | - | 17.8µM | 0 | - | 0
CC(Sc1nnc(-c2ccncc2)n1C)C(=O)NCC(=O)Nc1ccc(F)c(F)c1F (stereo not drawn) | - | 0 | 0 | - | - | 0
O=c1oc2ccccc2cc1-c1nc2c(s1)CCCC2 | - | 0 | 35µM | 0 | 0 | 0
O=C(CCc1nc2ccccc2s1)N1CCOc2ccc(CN3CCc4sccc4C3)cc2C1 | - | - | - | - | - | 0
O=C(Cc1ccccc1)NCc1ccc2c(c1)OCO2 | 0 | 0 | 0 | 0 | 0 | 0
COc1ccc2nc(C)cc(C(=O)O)c2c1 | 0 | 0 | 8.9µM | 0 | 0 | 0
CCC[C@]1(CCc2ccccc2)CC(O)=C([C@H](CC)c2cccc(NS(=O)(=O)c3ccc(C(F)(F)F)cn3)c2)C(=O)O1 | - | - | - | - | - | 0
CC(C)OCCCNc1ncnc2c1[nH]c1ccccc12 | 0 | 0 | 17.8µM | 0 | 0 | 0
COC(=O)c1cc2c(ccn2-c2ccc(F)cc2)n1C(C)C | 0 | 0 | ? | 0 | 0 | 0
Cc1c(C(=O)O)c(-c2ccccc2)nn1-c1ccccc1 | 0 | 0 | 15.8µM | 0 | 0 | 0
CCCc1ccc(-c2c(C)sc(N)c2C#N)cc1 | 0 | 0 | 0 | 35µM | 0 | 0
CCCCn1c(N)c(N(CCC(C)C)C(=O)c2ccccc2-n2cnnn2)c(=O)[nH]c1=O | 0 | 0 | 28.2µM | - | - | 0
CCOC(=O)c1c(N)n(CCOC(=O)c2cccs2)c2nc3ccccc3nc12 | ? | 0 | 7.9µM | 0 | 0 | 0
CC(C)=CC[C@@H](O)C1=CC(=O)c2c(O)ccc(O)c2C1=O | 0 | - | - | ? | - | 0
O=C(C[n+]1ccccc1)c1cccc([N+](=O)[O-])c1 | - | - | 0 | - | - | 0
O=[N+]([O-])c1ccc(/C=C/c2cc(Cl)nc3ccccc23)cc1 | - | - | 0 | - | - | 0
CN1CCCN(C(=O)[C@@H]2C[C@@H](Sc3nc4ccccc4[nH]3)CN2Cc2ccc(-c3ccccc3)cc2)CC1 | - | - | - | - | - | 0
CC(NC(=O)c1ccccc1O)c1ccccc1 (stereo not drawn) | 0 | 0 | 16µM | ? | 0 | 0
O=C(COc1ccccc1)Nc1ccc(-c2nnc(-c3ccco3)o2)cc1 | 0 | 0 | 20µM | 0 | 0 | 0
COc1cc2cc(CN(Cc3cccs3)C(=S)Nc3ccccc3)c(=O)[nH]c2cc1OC | 0 | 0 | 10µM | 0 | 0 | 0
CNCc1nc(-c2ccc[nH]2)c2cc(Cl)ccc2n1 | - | - | 0 | - | - | 0
CCOc1cccc2sc(N3CCN(C(=O)c4ccc5ncsc5c4)CC3)nc12 | 0 | 0 | 22µM | - | - | 0
Cc1ccc(-c2nnc(-c3ccccc3)o2)cc1 | 0 | 0 | ? | 0 | 0 | 0
COc1ccc2nc(NC(=O)CSc3nnc(C)n3N)sc2c1 | 0 | 0 | 0 | 0 | 0 | 0
Cc1ccnc(-n2c(C)cc(/C=N/NC(=O)COc3cccc4cccnc34)c2C)c1 | 0 | 0 | 14µM | 0 | 0 | 0
CCCCn1c(N)c(N(CCC(C)C)C(=O)c2[nH]c(C)c(C(=O)OCC)c2C)c(=O)[nH]c1=O | 0 | 0 | 17.8µM | - | - | 0
COc1cc(OC)c(OC)cc1/C=N/NC(=S)NCC1CCCO1 (stereo not drawn) | 0 | 0 | 31.6µM | 0 | 0 | 0
COc1cc(/C=C(\C#N)C(=O)N2CCOCC2)ccc1OCc1ccccc1 | 0 | 0 | - | 0 | 0 | 0
